The campaign covered roughly 4,100 compounds. About 1,600 (39%) were called active. Inconclusive results (about 25%) are left out. The call rests on the fitted dose curve; in most records, active means well fitted inhibition curve with a large enough effect; inconclusive means small, poorly fitted or top-dose-only effect; inactive means no such curve, though single readings can be large or run the other way. The list shows a part of the results.
assay: qHTS Validation assay for Inhibitors of Plasmodium falciparum Dd2 growth in vitro; further: nearly all actives have a fitted effect of over 70% in size; conditions: P. falciparum Dd2 in RBCs, SYBR Green growth, 72 h; series mostly up to 28.7 µM
Method in brief: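 P. falciparum Dd2-infected red blood cells (2.5% hematocrit, 0.3% parasitemia) grown 72 h at 37 °C under 5% O2 with compounds in a titration, 29 uM to 0.5 nM final. Growth read as SYBR Green-1 fluorescence after ~16 h lysis; artesunate 300 nM as positive control.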
Potency means the concentration at half of the fitted maximal effect.

Potency, active:
COc1ccc(NC(=O)Cn2cccc2-c2nc(-c3ccc(OC)c(F)c3)no2)cc1 4.73 µM
CC(=O)C1=C(c2ccc(Br)cc2)N(C(C)=O)n2c(nnc2C2CCCCC2)S1 2.99 µM
Cc1ccc(CN2CCC(CNC(=O)c3cnn(-c4ccc(C)cc4)c3C3CCN(C(=O)OC(C)(C)C)CC3)CC2)cc1 8.41 µM
CCOC(=O)c1c(NC(=O)CSc2nc3ccccc3c(=O)n2-c2ccccc2)sc(C(C)=O)c1C 13.3 µM
OC(CNCC(c1ccco1)N1CCCCC1)c1ccccc1 (stereo not given) 5.96 µM
Cc1nn(-c2ccc(C(C)(C)C)cc2)c(C)c1[C@@H]1C=C[C@@H](NC(=O)c2ccco2)C1 12.2 µM
CCOC(=O)c1c(NC(=O)c2ccccc2)sc2c(O)c(CN(CC)CC)ccc12 0.15 µM
O=C(Nc1ccc2c(N3CCOCC3)ncnc2c1)c1cccc(Cl)c1 4.73 µM
CCN(c1ccccc1)S(=O)(=O)c1cc(Br)cc2c1N(C(=O)C1CC1)CC2 2.99 µM
COc1cccc(NC(=O)Cn2cccc2-c2nc(-c3ccc(OC)c(F)c3)no2)c1 6.68 µM
CCCN(CCC)CC(O)Cn1cc(/C=C/C(=O)c2ccc(C)cc2)c2ccccc21 (stereo not given) 4.73 µM
Cc1cc(C)cc(N(CC(=O)NCc2ccc3c(c2)OCO3)C(=O)CCC(=O)Nc2ccccn2)c1 4.22 µM
CCCc1cc(=O)oc2cc(C)cc(OCC(=O)Nc3ccccn3)c12 2.11 µM
N#C/C(=C\c1ccc(Sc2ccc(Cl)cc2)o1)c1nc2ccccc2[nH]1 2.99 µM
O=S(=O)(c1ccc(Cl)cc1)N1CCN(Cc2ccc(O)c3ncccc23)CC1 13.3 µM
Cc1noc(C)c1S(=O)(=O)N1CCCN(Cc2ccncc2)C(c2ccccc2)CC(=O)NCC1 (stereo not given) 7.5 µM
Cc1ccc(C)c(Oc2c(C(F)(F)F)oc3c(CN4CCN(C)CC4)c(O)ccc3c2=O)c1 0.75 µM
CCN1CCN(c2cc(C)c3cc(NC(=O)/C=C/c4ccc(C)cc4)ccc3n2)CC1 4.22 µM
OCCNc1nc(Nc2ccc(Br)cc2)nc2ccccc12 2.66 µM
CCc1ccc2c(c1)cc(CN(C(=S)Nc1cccc(C)c1)C1CC1)c1nnnn12 3.35 µM
CCn1cc(C(=O)O)c(=O)c2cnc(N3CCN(C(=S)Nc4ccccc4)CC3)nc21 3.76 µM
COc1ccc(NC2=C(c3ccc(OC)cc3)C(=O)c3ccccc32)cc1 5.96 µM
CCN1CCN(Cc2ccc(NC(=O)c3cc(NC(=O)c4cc(-c5ccc(OC)cc5)n[nH]4)cc(OC)c3)cc2C(F)(F)F)CC1 0.168 µM
O=C1C2=C(Nc3ccccc3SC2c2ccco2)c2ccccc21 (stereo not given) 4.73 µM
COCCCNc1nc2cc(OC)c(OC)cc2c2nc(-c3ccccc3)nn12 0.237 µM
CN(C)c1nc2c(c(=O)[nH]1)CCN(Cc1ccc(F)cc1Cl)CC2 10.6 µM
Cc1ccccc1OCCn1cc(C(=O)c2ccco2)c2ccccc21 5.31 µM
Cc1ccc(C)c(OCCn2cc(C(=O)c3ccco3)c3ccccc32)c1 5.31 µM
COc1cc2nc(SCc3ccc(F)cc3)n3nc(CCn4c(C)nc5ccccc54)nc3c2cc1OC 2.99 µM
CCCCOc1ccc(C(=O)N/C(=C\c2cccc([N+](=O)[O-])c2)C(=O)OC(C)C)cc1 2.11 µM
Cc1cc(Nc2cc(Cl)cc(Cl)c2)nc(N)n1 6.68 µM
Cc1cccc(N2CCN(C(=O)CCc3nnc4n(CC(C)C)c(=O)c5ccccc5n34)CC2)c1C 3.35 µM
COc1ccc2cc1Nc1ccc(cc1)C[C@H](NCc1ccc3c(c1)CCO3)C(=O)N(C)[C@H](C(=O)NCCC(C)C)C2 3.35 µM
CCOC(=O)c1ccc2c(c1)[C@@H]1C=CC[C@@H]1[C@H](c1cccc(OC)c1OC)N2 2.66 µM
CC(C)C[C@@H]1N[C@H](C(=O)NC(C)C)Cc2cn(Cc3ccncc3)c3cccc1c23 17.2 µM
CC(C)CN1C(=O)c2ccccc2C(C(=O)Nc2nccs2)C12CCCC2 (stereo not given) 8.41 µM
CN(C)c1nc2c(c(=O)[nH]1)CCN(Cc1ccccc1Br)CC2 9.44 µM

Potency, inactive:
CC(C)Sc1nc2sc3c(c2c(=O)n1Cc1ccccc1)CCCC3
COc1ccc(CNC(=O)CCc2c(C)nn(-c3ccc(N4CCOCC4)nn3)c2C)cc1
O=C(NCc1nc2ccccc2[nH]1)C1=C[C@@H](c2ccccc2)C[C@@H](OCCCCO)O1
COCc1nc(-c2ccc(OC3CN(S(=O)(=O)c4ccccc4C)C3)cc2)no1
CCOc1ccccc1CN1CCC2(CCN(C(=O)OC)CC2)Oc2ccccc21
Cc1cc(C)n(Cc2ccc(C(=O)N3CCC(c4noc(-c5cccnc5)n4)C3)o2)n1 (stereo not given)
Cc1ccc(-c2nc3ccccc3c(=O)n2O)cc1
COc1ccccc1N1CCN([C@H]2[C@@H]3OC[C@@H](O3)[C@@H](N(CC3CC3)CC3CC3)[C@@H]2O)CC1
Cn1cccc1CN1CCn2c(nnc2-c2ccccc2)C1
CC1(COc2cccnc2)COc2ccc(C(=O)NCc3ccc(F)cc3)cc2N1 (stereo not given)
COc1cc(OC)c(NC(=O)N2CCc3cc(S(=O)(=O)N4CCC(C)CC4)ccc32)cc1Cl
C/C(=N\OCc1cccc(C(=O)O)c1)c1ccc(Cl)cc1
CC1(CCCCc2ccccc2)COc2ccc(C(=O)NC3CCC(O)CC3)cc2N1 (stereo not given)
Oc1ccc(-c2ccc(-c3nc(CCc4ccccc4)no3)cn2)cc1
COCCNC(=O)C1COC2(CCN(C(=O)c3ccc(Cl)cc3)CC2)N1C(=O)c1ccccc1C (stereo not given)
Cc1sc2ncnc(NCC3(N4CCOCC4)CCCCC3)c2c1C
CC1=NS(=O)(=O)N(Cc2ccc(F)c(F)c2)C=C1C(=O)O
COc1ccc(CCN2CC(C(=O)N3CCC(CO)CC3)CCC2=O)cc1 (stereo not given)
O=C1NC(=NC2CCCCC2)C2(CCCN([S+](=O)([O-])c3ccccc3)C2)N1c1cccnc1 (stereo not given)
COCCCNC(=O)c1ccc2c(c1)CC(=O)N2Cc1ccccc1
Cc1c(Cl)cccc1NC(=O)CCCn1nc(C)c2sc3ccccc3c2c1=O
CCCOc1cccc(C2c3c(oc4ccc(F)cc4c3=O)C(=O)N2Cc2ccc3c(c2)OCO3)c1 (stereo not given)
O=C1CC(c2ccccc2)N(S(=O)(=O)c2cccc(F)c2)CCCCCN1 (stereo not given)

From PubChem BioAssay AID1347416 (National Center for Advancing Translational Sciences (NCATS), 2020)
